Measurements: PubChem BioAssay (NCI)
About 79,000 compounds went through this panel and 15% of them were active in at least one assay; those are over-represented in the sample as a whole. Active and inactive are the calls of the source. Cut-off read from the data, not from the text of the source: active = growth inhibition above about 70%; inactive = the rest.

Experiments:
[1] = NCI Yeast Anticancer Drug Screen. Data for the rad52 strain (AID 147);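 note: 0% = growth of vehicle-treated control cultures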; conditions: S. cerevisiae rad52 mutant growth inhibition, active compounds read high
How it was run: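 Inhibition of yeast growth, referenced to vehicle controls, was the measured output for a strain with defective DNA damage repair.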

[2] = NCI Yeast Anticancer Drug Screen. Data for the wt1 strain (AID 149);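 note: 0% = growth of vehicle-treated wt1 cultures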; conditions: S. cerevisiae wt1 strain (SPY 50644) growth inhibition, active compounds read high
How it was run: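 Compounds are added to wt1 yeast cultures. Growth is then measured. Inhibition is expressed relative to vehicle-treated controls.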

[3] = NCI Yeast Anticancer Drug Screen. Data for the rad50EPP+ strain (AID 151);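 note: 0% = growth of vehicle-treated control cultures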; conditions: S. cerevisiae rad50 mutant strain, active compounds read high
How it was run: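 Genetically defined yeast (rad50EPP+, DNA damage repair alteration) is grown with compound, and inhibition of growth is expressed relative to vehicle-treated controls.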

[4] = NCI Yeast Anticancer Drug Screen. Data for the mgt1 strain (AID 153); conditions: S. cerevisiae mgt1 mutant growth inhibition, active compounds read high
How it was run: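 In the mgt1 strain, test compounds were added and growth inhibition was determined relative to vehicle-treated controls.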

[5] = NCI Yeast Anticancer Drug Screen. Data for the rad50 strain (AID 155);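 note: 0% = growth of vehicle-only cultures of the same strain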; conditions: S. cerevisiae rad50 strain growth inhibition, active compounds read high
How it was run: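 Inhibition values express reduced yeast growth in compound-treated cultures relative to vehicle-treated controls.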

[6] = NCI Yeast Anticancer Drug Screen. Data for the mec2-1 strain (AID 157); conditions: S. cerevisiae mec2-1 strain, active compounds read high
How it was run: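 Each compound was tested on mec2-1 yeast, a strain altered in DNA damage repair or cell cycle control. Growth inhibition is reported relative to vehicle.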

[7] = NCI Yeast Anticancer Drug Screen. Data for the rad14 strain (AID 159);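 note: 0% = growth of vehicle-treated control cultures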; conditions: S. cerevisiae rad14 strain growth inhibition, active compounds read high
How it was run: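 A mutant yeast strain defective in DNA damage repair is treated with compound; inhibition of its growth is scored against untreated, vehicle-exposed cultures.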

[8] = NCI Yeast Anticancer Drug Screen. Data for the sgs1 mgt1 strain (AID 161);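 note: 0% = growth of cultures given vehicle only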; conditions: S. cerevisiae sgs1 mgt1 strain, active compounds read high
How it was run: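 Test agents were incubated with a DNA-repair-mutant yeast strain. Growth was then read and compared against vehicle-treated controls.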

[9] = NCI Yeast Anticancer Drug Screen. Data for the CLN2oe strain (AID 163);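 note: 0% = growth of vehicle-only control cultures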; conditions: S. cerevisiae CLN2oe strain, active compounds read high
How it was run: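 First, the altered yeast strain was treated with each compound; second, its growth was measured; finally, inhibition was derived by comparison with vehicle controls.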

[10] = NCI Yeast Anticancer Drug Screen. Data for the cln2 rad14 strain (AID 165);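 note: 0% = growth equal to vehicle treated cultures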; conditions: S. cerevisiae cln2 rad14 strain, active compounds read high
How it was run: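 Test compounds were added to cln2 rad14 yeast cultures; inhibition of growth was then determined by comparison with vehicle treatment.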

[11] = NCI Yeast Anticancer Drug Screen. Data for the bub3 strain (AID 167); conditions: S. cerevisiae bub3 mutant strain, active compounds read high
How it was run: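 Steps: expose the mutant yeast strain to compound; grow alongside vehicle-treated cultures; measure growth; express inhibition against the vehicle cultures.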

[12] = NCI Yeast Anticancer Drug Screen. Data for the wt2 strain (AID 169);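 note: 0% = growth of vehicle-treated yeast cultures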; conditions: S. cerevisiae wt2 strain growth inhibition, active compounds read high
How it was run: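 The panel's yeast strains carry defined changes in DNA repair or cell cycle genes. Each strain is grown with compound, and growth loss is scored relative to vehicle.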

[13] = NCI Yeast Anticancer Drug Screen. Data for the mlh1 strain (AID 171);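 note: 0% = growth of vehicle-treated control cultures of the same strain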; conditions: S. cerevisiae mlh1 strain growth inhibition, active compounds read high
How it was run: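 Inhibition values reflect reduced yeast growth in the presence of compound, referenced to vehicle controls, using a strain chosen for its alteration in DNA repair or cell cycle control.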

[14] = NCI Yeast Anticancer Drug Screen. Data for the sgs1 strain (AID 173);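 note: 0% = growth of vehicle-only control cultures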; conditions: S. cerevisiae sgs1 mutant, active compounds read high
How it was run: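 Vehicle-treated cultures served as reference for growth inhibition of a yeast strain altered in DNA damage repair or cell cycle control after compound exposure.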

[15] = NCI Yeast Anticancer Drug Screen. Data for the mlh1 rad18 strain (AID 175); conditions: S. cerevisiae mlh1 rad18 strain growth inhibition, active compounds read high
How it was run: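 Inhibition values reflect reduced growth of mutant yeast versus vehicle-treated controls following compound exposure; the mutations affect DNA damage repair.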

[16] = NCI Yeast Anticancer Drug Screen. Data for the rad18 strain (AID 177); conditions: S. cerevisiae rad18 mutant growth inhibition, active compounds read high
How it was run: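 Steps: expose repair-mutant yeast to compound; measure growth; express as inhibition relative to vehicle control.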

[17] = at 5.0 µM (retest, dose inferred, filed as 0.5)
[18] = at 50.0 µM (retest, dose inferred, filed as 5.0)

Measured: growth inhibition

CCC(=O)C1=C(O)c2cc(OC)ccc2CC1C(=O)OC (stereo unspecified)
active: [3]; at 33.0 µM 73% | [3]; at 100.0 µM 86% | [5]; [18] 73% | [8]; [18] 89% | [11]; [18] 78% | [15]; [18] 90%
inactive: [1]; at 1.2 µM -1% | [1]; at 3.7 µM 2% | [1]; at 11.0 µM 7% | [1]; at 33.0 µM 16% | [1]; at 100.0 µM 43% | [2]; at 1.2 µM 0% | [2]; at 3.7 µM 5% | [2]; at 11.0 µM 4% | [2]; at 33.0 µM 6% | [2]; at 100.0 µM 19% | [3]; at 1.2 µM 2% | [3]; at 3.7 µM 6% | [3]; at 11.0 µM 43% | [4]; at 1.2 µM -2% | [4]; at 3.7 µM -1% | [4]; at 11.0 µM 4% | [4]; at 33.0 µM 10% | [4]; at 100.0 µM 19% | [5]; at 1.2 µM -1% | [5]; at 3.7 µM -1% | [5]; [17] -9% | [5]; at 11.0 µM 6% | [5]; at 33.0 µM 4% | [5]; at 50.0 µM 13.1% | [5]; at 100.0 µM 28% | [6]; at 1.2 µM -1% | [6]; at 3.7 µM -4% | [6]; [17] -5% | [6]; at 11.0 µM -1% | [6]; at 33.0 µM 13% | [6]; [18] -1% | [6]; at 50.0 µM 13.2% | [6]; at 100.0 µM 35% | [7]; at 1.2 µM 2% | [7]; at 3.7 µM 6% | [7]; at 11.0 µM 11% | [7]; at 33.0 µM 19% | [7]; at 100.0 µM 35% | [8]; [17] -3% | [8]; at 50.0 µM 24% | [9]; at 1.2 µM -7% | [9]; at 3.7 µM -8% | [9]; at 11.0 µM 2% | [9]; at 33.0 µM 10% | [9]; at 100.0 µM 21% | [10]; [17] -5% | [10]; [18] 20% | [10]; at 50.0 µM 4.75% | [11]; at 1.2 µM -7% | [11]; at 3.7 µM -8% | [11]; [17] 7% | [11]; at 11.0 µM -9% | [11]; at 33.0 µM 2% | [11]; at 50.0 µM 38.9% | [11]; at 100.0 µM 15% | [12]; at 1.2 µM -2% | [12]; at 3.7 µM 3% | [12]; at 11.0 µM 8% | [12]; at 33.0 µM 14% | [12]; at 100.0 µM 30% | [13]; at 1.2 µM -5% | [13]; at 3.7 µM -1% | [13]; at 11.0 µM 2% | [13]; at 33.0 µM 10% | [13]; at 100.0 µM 26% | [14]; at 1.2 µM -1% | [14]; at 3.7 µM -1% | [14]; at 11.0 µM 4% | [14]; at 33.0 µM 18% | [14]; at 100.0 µM 37% | [15]; [17] 16% | [15]; at 50.0 µM 31.4% | [16]; at 1.2 µM -1% | [16]; at 3.7 µM -3% | [16]; at 11.0 µM 2% | [16]; at 33.0 µM 8% | [16]; at 100.0 µM 21%

CCCCCCCCCCCNC=O
active: [1]; at 100.0 µM 98% | [2]; at 100.0 µM 98% | [3]; at 100.0 µM 97% | [4]; at 33.0 µM 72% | [4]; at 100.0 µM 98% | [5]; [18] 96% | [5]; at 50.0 µM 89.9% | [5]; at 100.0 µM 98% | [6]; [18] 96% | [6]; at 50.0 µM 91.3% | [6]; at 100.0 µM 98% | [7]; at 100.0 µM 98% | [8]; [18] 93% | [8]; at 50.0 µM 92.5% | [9]; at 100.0 µM 98% | [10]; [18] 94% | [10]; at 50.0 µM 88% | [11]; [18] 97% | [11]; at 50.0 µM 89.4% | [11]; at 100.0 µM 98% | [12]; at 100.0 µM 98% | [13]; at 100.0 µM 98% | [14]; at 100.0 µM 99% | [15]; [18] 97% | [15]; at 50.0 µM 88.6% | [16]; at 100.0 µM 98%
inactive: [1]; at 1.2 µM -33% | [1]; at 3.7 µM -30% | [1]; at 11.0 µM -39% | [1]; at 33.0 µM 34% | [2]; at 1.2 µM -18% | [2]; at 3.7 µM -10% | [2]; at 11.0 µM -9% | [2]; at 33.0 µM 1% | [3]; at 1.2 µM -14% | [3]; at 3.7 µM -11% | [3]; at 11.0 µM 0% | [3]; at 33.0 µM 15% | [4]; at 1.2 µM -30% | [4]; at 3.7 µM -19% | [4]; at 11.0 µM -18% | [5]; at 1.2 µM -16% | [5]; at 3.7 µM -19% | [5]; [17] 1% | [5]; at 11.0 µM -41% | [5]; at 33.0 µM 29% | [6]; at 1.2 µM -22% | [6]; at 3.7 µM -21% | [6]; [17] 7% | [6]; at 11.0 µM -20% | [6]; at 33.0 µM 21% | [7]; at 1.2 µM -7% | [7]; at 3.7 µM -17% | [7]; at 11.0 µM -4% | [7]; at 33.0 µM 30% | [8]; [17] 9% | [9]; at 1.2 µM -15% | [9]; at 3.7 µM -14% | [9]; at 11.0 µM -27% | [9]; at 33.0 µM -20% | [10]; [17] 42% | [11]; at 1.2 µM -21% | [11]; at 3.7 µM -14% | [11]; [17] 22% | [11]; at 11.0 µM -12% | [11]; at 33.0 µM 21% | [12]; at 1.2 µM -45% | [12]; at 3.7 µM -39% | [12]; at 11.0 µM -33% | [12]; at 33.0 µM -5% | [13]; at 1.2 µM -17% | [13]; at 3.7 µM -19% | [13]; at 11.0 µM -11% | [13]; at 33.0 µM 69% | [14]; at 1.2 µM -14% | [14]; at 3.7 µM -17% | [14]; at 11.0 µM -19% | [14]; at 33.0 µM 3% | [15]; [17] -14% | [16]; at 1.2 µM -22% | [16]; at 3.7 µM -22% | [16]; at 11.0 µM -15% | [16]; at 33.0 µM 54%
